From PubChem BioAssay
CF NFkB block: blocks PAF-induced NF-kB reporter in cystic fibrosis cells. KKLEB NF-kB-GFP reporter, GFP fluorescence overnight. inhibition, % at 5 µM. 360,000 compounds, 0.86% hits. AID 588850;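 active means at least 50% inhibition at 5 µM, scaled per plate between neutral and stimulator controls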;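 further: PAF is a Pseudomonas aeruginosa culture filtrate used as stimulus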
Peg3 promoter: inhibitors of Peg3 promoter; AID 588405; HeLa PEG-Prom luciferase reporter, luminescence, overnight; inhibition, % at 20 µM; 360,000 compounds, 1.7% hits;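 active means inhibition of at least 50% at 20 µM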
KKLEB cytotox: CF airway cell cytotoxicity counter-screen | KKLEB CF airway cells viability, ATPlite luminescence, overnight; stronger effect = lower value; cells stimulated with P. aeruginosa culture filtrate | activity change (cytotoxicity), % at 5 µM | 360,000 compounds, 0.36% hits | AID 602141;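 active means corrected activity change at or below -50% at 5 µM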
LGR2 inh: Drosophila LGR2 receptor signaling inhibition; HEK293 LGR2, CRE-luciferase, bursicon-stimulated, 4 h; inhibition, % at 9.99 µM; 380,000 compounds, 0.35% hits; AID 720647;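 active means drop in luminescence signal, shown as inhibition above about 50% in the replicate tests, limit read from the data, passing the limit was not always enough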;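 further: agonist challenge used bursicon conditioned medium at about half maximal strength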
HSP90 inh: blocks HSP90-mediated luciferase refolding in reticulocyte lysate. inhibition, % at 5.6 µM. 290,000 compounds, 0.91% hits. Rabbit reticulocyte lysate, luciferase refolding luminescence, 3 h;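 active means inhibition above the screen-wide mean plus 3 SD, computed separately per campaign, cut at about 16% in these data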;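 further: inhibitors lower the luminescence because luciferase stays unfolded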
Mdm2 MdmX PPI: human Mdm2/MdmX binding inhibition; 330,000 compounds, 3% hits; AID 485346; inhibition, % at 8 µM; SaOS-2 split-luciferase Mdm2/MdmX complementation, luminescence; O15151+Q00987;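 active means inhibition of at least 50% at 8 µM in the primary screen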
Target sequence (O15151 whole entry, looked up): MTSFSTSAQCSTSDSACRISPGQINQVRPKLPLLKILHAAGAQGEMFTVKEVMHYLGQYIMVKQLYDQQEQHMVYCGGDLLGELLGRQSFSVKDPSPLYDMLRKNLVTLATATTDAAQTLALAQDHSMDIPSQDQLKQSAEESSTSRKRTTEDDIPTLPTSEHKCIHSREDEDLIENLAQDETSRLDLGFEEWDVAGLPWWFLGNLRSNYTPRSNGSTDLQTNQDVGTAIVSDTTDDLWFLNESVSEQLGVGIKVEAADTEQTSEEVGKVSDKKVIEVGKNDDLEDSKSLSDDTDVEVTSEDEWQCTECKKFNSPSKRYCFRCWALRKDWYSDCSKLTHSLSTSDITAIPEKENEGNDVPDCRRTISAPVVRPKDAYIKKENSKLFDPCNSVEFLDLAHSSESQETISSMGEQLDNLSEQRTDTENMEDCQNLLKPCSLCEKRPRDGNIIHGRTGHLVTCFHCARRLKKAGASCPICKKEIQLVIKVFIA
Target sequence (Q00987 whole entry, looked up): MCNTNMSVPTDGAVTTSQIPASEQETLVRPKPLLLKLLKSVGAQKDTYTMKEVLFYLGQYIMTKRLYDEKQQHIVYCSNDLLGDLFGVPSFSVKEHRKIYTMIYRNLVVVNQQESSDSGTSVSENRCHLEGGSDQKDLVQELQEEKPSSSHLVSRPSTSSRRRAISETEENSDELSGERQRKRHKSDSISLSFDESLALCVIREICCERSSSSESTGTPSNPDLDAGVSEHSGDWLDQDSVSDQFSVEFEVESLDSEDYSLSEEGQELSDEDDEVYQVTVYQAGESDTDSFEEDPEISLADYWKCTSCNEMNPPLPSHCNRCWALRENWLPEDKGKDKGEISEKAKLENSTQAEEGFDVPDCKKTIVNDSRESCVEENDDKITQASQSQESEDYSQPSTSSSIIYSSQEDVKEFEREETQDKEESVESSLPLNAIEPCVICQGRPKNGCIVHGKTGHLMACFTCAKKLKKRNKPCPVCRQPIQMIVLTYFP
Mdm2 MdmX conf: human Mdm2/MdmX binding inhibition, confirmed. inhibition, % at 8 µM. luminescent assay. shares compounds with Mdm2 MdmX PPI. 10,000 compounds, 55% hits; in the data active means inhibition above about 40%
Full FLuc ctr: counter-screen for Mdm2/MdmX inhibitors: full-length luciferase; shares compounds with Mdm2 MdmX PPI; SaOS-2 full-length luciferase counterscreen, luminescence; inhibition, % at 8 µM; 6,200 compounds, 77% hits;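 active means mean inhibition at 8 µM reaching about 37%, which flags the compound as non-specific, limit read from the data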;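 further: p53-null SaOS-2 cells with luciferase driven by a doxycycline-inducible promoter; compound on cells about two nights before reading with doxycycline added after day one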
A number is an active result; - = inactive; ? = inconclusive; . = not tested or not shown. Compounds with a hit are over-represented: about 3.6% of the library has one in this group of screens.

SMILES	CF NFkB block	Peg3 promoter	KKLEB cytotox	LGR2 inh	HSP90 inh	Mdm2 MdmX PPI	Mdm2 MdmX conf	Full FLuc ctr
CCc1nc(SCC(=O)N2CCN(c3ccccc3)CC2)c2c(=O)n(C)c(=O)n(C)c2n1	.	.	.	.	-	.	.	.
COc1ccc(C(=O)CC(=O)c2ccc(C(C)(C)C)cc2)cc1	-	-	-	-	.	.	.	.
O=C(CCl)Nc1cc(S(=O)(=O)N2CCCCCC2)ccc1Cl	-	-	-	-	-	92	-	50
COc1ccc(C(=O)N/N=C(\Cc2ncc[nH]2)c2ccccc2)cc1	-	-	-	-	-	54.1	42.1	-
O=C1N[C@@H](Cc2c[nH]c3ccccc23)COC(=O)[C@@H](Cc2ccc(F)cc2)C/C=C\C[C@H]1CC(=O)N(CCO)Cc1ccccc1	-	-	-	-	.	51.4	-	.
CN(C)C(=O)[C@H]1[C@H](CO)[C@H]2Cn3c(ccc(C4=CCCCC4)c3=O)[C@@H]1N2Cc1ccncc1	.	.	.	-	.	.	.	.
Cc1cc(C)nc(S/C=C/C(=O)c2ccc(F)cc2)n1	.	.	.	.	-	100.9	-	.
COc1ccc(-c2c(-c3ccccc3OC)oc3ccccc23)cc1F	-	-	-	-	.	-	.	.
CCCn1c(Nc2nc3ccccc3n2C)nc2ccccc21	-	89.6	-	.	-	89.5	100.2	53.0
Cc1ccccc1Cn1c(=O)n(-c2ccccc2)c(=O)c2ccc(C(=O)NCc3ccco3)cc21	-	-	-	-	-	67.5	-	.
COc1ccc2c(c1)O[C@H](c1ccc3c(c1)OCO3)[C@@H](OC(=O)Nc1cc(OC)c(OC)c(OC)c1)C2=O	.	.	.	.	-	61.3	62.3	66.9
Cc1ccc(CC#N)c(-c2c(CC#N)ccc(C)c2C)c1C	-	-	-	-	.	.	.	.
COc1ccc(CN(CCN(C)C)c2ccccn2)cc1	-	-	-	-	-	-	.	.
C[C@H]1CN([C@@H](C)CO)C(=O)Cc2cc(NS(=O)(=O)c3ccc(Cl)cc3)ccc2O[C@H]1CN(C)C(=O)Nc1ccc(C(F)(F)F)cc1	.	.	.	-	.	.	.	.
Cn1cncc1C#Cc1c(-c2ccc(S(C)(=O)=O)cc2)sc2ccccc12	-	-	-	-	.	64.7	-	.
Cc1c(CCOC(=O)CC23CC4CC(CC(C4)C2)C3)sc[n+]1CC(=O)c1ccc(Br)cc1	-	-	-	.	-	51	-	.
COC(=O)[C@@H]1C[C@]2(OC(=O)c3ccccc3)C=CC(=O)C[C@@H]2N1C(=O)OCc1ccccc1	50.1	72.2	-	-	-	94.1	62.0	-
CCC(=O)Nc1cc(-c2nn(C)c(=O)c3ccccc23)ccc1N1CCOCC1	-	-	-	.	-	-	.	.
CN1CCN(C(=O)C[C@@H]2CC[C@@H]3[C@H](COC[C@@H](O)CN3C(=O)Nc3ccc(F)cc3)O2)CC1	.	.	.	-	.	.	.	.
O=C(CN1C(=O)S/C(=C/c2ccncc2)C1=O)Nc1ccccc1	-	-	-	-	-	-	.	.
O=C(Cc1ccc(-n2cccc2)cc1)NCc1cccs1	-	-	-	.	-	55	47	67
Cc1noc(C)c1S(=O)(=O)Nc1ccc2c(c1)C(=O)N([C@@H](C)CO)C[C@@H](C)[C@@H](CN(C)C(=O)NC(C)C)O2	.	.	.	-	.	.	.	.
O=C(NC1CCCCCC1)C1CCC(CNS(=O)(=O)c2ccc(Br)s2)CC1 (stereo unspecified)	-	-	-	-	-	51.4	-	.
COC(=O)Nc1ccc(S(=O)(=O)N2CCCc3cccc(O)c32)cc1	-	-	-	-	-	55.1	52.1	62.6
Cc1ccc(-c2csc3nc4c5ccccc5c(NCCCN(C)C)nn4c(=O)c23)cc1	-	109.3	-59.7	?	-	100.3	50.3	64.1
Cc1c(C(=O)NCc2ccc3c(c2)OCO3)oc2ccc(Br)cc12	-	-	-	.	-	72.9	-	.
COc1ccc(C(Nc2cc(C)ccn2)c2ccc3ccc(C)nc3c2O)cc1 (stereo unspecified)	-	-	-	-	-	-	.	.
CCCCn1c(/C=N/Nc2nc3ccccc3[nH]2)nc2ccccc21	-	-	-	-	-	-	.	.
